# Experimental data: PubChem BioAssay (NCI)
# Compounds without any hit were thinned out: in the full panel of roughly 83,000, 20% have a hit.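 Interpretation: 100, growth as untreated; towards 0, rising growth inhibition; 0, no net growth; 0 to -100, cell death. Compounds scoring below 10 were considered active.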 Values without a mark were called inactive. Calls of active or inactive are those of the source.
# Tests used:
# Assay in all cases: NCI-60 one-dose screen, 48 h (100 = growth as untreated, 0 = no growth, -100 = all killed)
# Settings in all cases: 10 µM unless noted
# [1] = system: RPMI-8226 leukemia
# [2] = system: OVCAR-8 ovarian
# [3] = system: OVCAR-5 ovarian
# [4] = system: OVCAR-4 ovarian
# [5] = system: SK-OV-3 ovarian
# [6] = system: IGROV1 ovarian
# [7] = system: OVCAR-3 ovarian
# [8] = system: HS 578T breast
# [9] = system: NCI/ADR-RES ovarian
# [10] = system: T-47D breast
# [11] = system: BT-549 breast
# [12] = system: MDA-MB-435 melanoma
# [13] = system: SW-620 colon
# [14] = system: MCF7 breast
# [15] = system: HCT-116 colon
# [16] = system: HCC-2998 colon
# [17] = system: KM12 colon
Compound,growth [1],growth [2],growth [3],growth [4],growth [5],growth [6],growth [7],growth [8],growth [9],growth [10],growth [11],growth [12],growth [13],growth [14],growth [15],growth [16],growth [17]
CNC(=O)c1[nH]cc(-c2ccccc2)c1-c1cc(OC)c2c(c1OC)OCO2,105%,100%,101%,106%,108%,103%,94.9%,102%,101%,88.7%,95.6%,102%,99.9%,99.9%,99.5%,102%,96.9%
COc1cc(Nc2nc(NCCN)nc3cc[nH]c(=O)c23)cc(OC)c1,80%,76.3%,67.9%,80.7%,51.4%,57.8%,109%,82.5%,98.6%,122%,66.7%,69.6%,64.2%,77.2%,46.6%,79.3%,76%
O=C(CS(=O)c1oc(-c2cccs2)nc1S(=O)(=O)c1ccc(Br)cc1)c1ccccc1 (stereo not given),91.8%,91.4%,89.2%,75.2%,89.8%,101%,103%,79.5%,93.8%,82%,97%,95%,97.7%,96.9%,86.2%,98.6%,102%
CCCCCCCCCCCCCCCCCCOc1ccc(CC(=O)OCC[N+](C)(C)C)cc1,91.7%,107%,96.8%,97.3%,107%,91%,115%,99.6%,99.3%,99.5%,95.8%,100%,99.9%,95.8%,,95.4%,96.8%
COc1ccc(-c2cnc3ccccc3n2)cc1,97.2%,99.7%,92.6%,94.2%,98.5%,94.9%,103%,89.4%,102%,96.7%,95.1%,94.4%,96.6%,105%,99.2%,,92.7%
COc1ccc(CNC(=O)C(=O)[C@H](Cc2ccccc2)NC(=O)c2[nH]c3ccccc3c(=O)c2C)cc1,102%,102%,102%,99.5%,108%,98.3%,103%,98.8%,,101%,115%,100%,97.3%,94.3%,101%,110%,101%
CN1CCN(c2ccc(-c3ccc4ncc(C#N)c(Nc5ccc(F)c(Cl)c5)c4c3)cn2)CC1,14.9%,59.8%,60.8%,52.2%,25.8%,8.52% (active),58.6%,52.2%,67.8%,60.8%,,81.6%,53.4%,66.9%,32.8%,68.9%,80.7%
CCN1C(=O)N(CC)C2Nn3c(s/c(=C4\C(=O)N(CCC(C)C)c5ccccc54)c3=O)=NC21 (stereo not given),73.7%,86%,102%,63.5%,98.7%,63.8%,75.8%,81.4%,57.8%,36.3%,,12.5%,61.1%,15.1%,12.6%,,67.9%
c1ccc2c(-c3nc(-c4c[nH]c5ccncc45)cs3)c[nH]c2c1,10.9%,60.2%,70.8%,59.5%,73.3%,54.2%,72.3%,72.3%,72.7%,58.8%,77.3%,-79.8% (active),-63% (active),20.5%,-15.3% (active),,34%
Cc1onc2c(-c3ccccc3)n[nH]c(=O)c12,107%,116%,98.8%,108%,87.1%,140%,106%,127%,106%,83.3%,67.7%,96.9%,111%,89.8%,104%,,107%
N#Cc1c(Nc2cccc(Cl)c2)sc(C(=O)c2cc3cc(Cl)ccc3o2)c1N,56.8%,67.4%,86.4%,92.5%,97.9%,-8.05% (active),111%,105%,84.3%,73.7%,113%,86.3%,18.2%,70.2%,72.4%,,34.5%
c1ccc(Nc2cc(-c3cccnc3)[nH]n2)cc1,103%,95.8%,93.6%,96.6%,92.9%,95.7%,100%,101%,105%,99.5%,99.4%,101%,115%,88.9%,,104%,96.3%
O=C(CCOCCNC(=O)COc1ccc2c(c1)OCC(c1ccc(F)cc1)C2=O)NCCCC(O)(P(=O)(O)O)P(=O)(O)O (stereo not given),108%,104%,103%,99.2%,108%,118%,104%,105%,,101%,105%,102%,101%,89%,101%,98%,100%
COc1cc(C(=O)c2cc(C)c3[nH]c4ccc(C)cc4c3c2C)cc(OC)c1OC,12.9%,28.7%,41.7%,53%,36.9%,13.5%,-16.4% (active),43.1%,-2.71% (active),39.9%,,17.5%,31.4%,11.6%,5.32% (active),15.9%,3.84% (active)
C/C(=C\C(=O)c1ccc(Cl)cc1)c1ccc(Cl)cc1,75%,95.5%,62.3%,67.3%,94.3%,76.3%,99.2%,96.6%,,85.8%,103%,102%,99.3%,19.4%,101%,82.2%,26.2%
COc1ccc2c(c1)c(-c1nn3cc(-c4cccs4)nc3s1)cn2C,68.8%,85.3%,66.5%,70.6%,84.8%,52.9%,96.4%,45.1%,80.3%,43.6%,101%,87.6%,82.3%,60.4%,82.8%,,70.4%
Cc1nc2cnc(N)c(C#Cc3cncc(C(=O)Nc4ccc(CN5CCN(C)CC5)c(C(F)(F)F)c4)c3)c2nc1C,-23% (active),10.4%,8.89% (active),-10.9% (active),8.06% (active),-10.4% (active),8.72% (active),-20.2% (active),36.1%,45.2%,,0.973% (active),-20.9% (active),1.7% (active),0.345% (active),11.5%,-17.4% (active)
O=c1[nH]c2c(ccc3cnccc32)c2c1CCC2,-31% (active),13.9%,-2.64% (active),28.3%,3.27% (active),-71% (active),-27% (active),-21.8% (active),7.35% (active),-7.41% (active),-51.7% (active),-60.1% (active),-11.9% (active),-4.54% (active),,-51.8% (active),-17.9% (active)
